Drawing on PubChem BioAssay (NCI), this text covers growth for 18 compounds.

This is part of a sample that, as a whole, favours compounds with a hit. Of some 83,000 tested, about 20% had one in any assay.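 Note: values are percent growth. 100 is the growth of untreated cells, values between 100 and 0 indicate rising inhibition; between -100 and 0 indicates cell death.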 A number with no mark means an inactive call. Activity calls are given as the source filed them. The calls were made as follows: active = growth percent below 10; inactive = the rest.

What all share (assay): NCI-60 one-dose screen, 48 h (100 = growth as untreated, 0 = no growth, -100 = all killed)
Holding throughout (conditions): 10 µM

Assay [1] relates to NCI-H23 lung.
Assay [2] relates to NCI-H226 lung.
Assay [3] has as its system NCI-H322M lung.
The test system of assay [4] is HOP-62 NSCLC.
The subject of assay [5] is NCI-H460 lung.
In assay [6] the test system is NCI-H522 lung.
Assay [7] concerns 786-0 renal.
In assay [8] the test system is COLO 205 colon.
Assay [9] relates to DU-145 prostate.
The subject of assay [10] is K-562 leukemia.
The test system of assay [11] is MALME-3M melanoma.
In assay [12] the test system is MDA-MB-231 breast.
Assay [13] has as its system RXF 393 renal.
The subject of assay [14] is SF-268 CNS.
Assay [15] relates to SF-295 CNS.
Assay [16] has as its system SF-539 CNS.
Assay [17] concerns UACC-257 melanoma.
The test system of assay [18] is M14 melanoma.
The subject of assay [19] is A549/ATCC NSCLC.
Assay [20] concerns HOP-92 NSCLC.

Turning to `O=C(NC1CCCCC1)OCc1c(COC(=O)NC2CCCCC2)c(-c2ccc(Cl)c(Cl)c2)n2c1CCC2`, the growth in assay [1] is 22.7%; in [2], 2.9% (active); in assay [3], 48.6%; in assay [4] it was 27.4%; in assay [5], 3.73% (active); in assay [6] it was -23.9% (active). For the same compound, the growth in assay [7] is 8.95% (active); in assay [8], 31.8%; in assay [9] it was 20.2%; in assay [10], 10.5%; in assay [11] it was 31.8%; in assay [12] it was 42.3%. Besides, the growth in [13] is -13.6% (active); in [14] it was 29.2%; in [15], 24.7%; in [16], 20.1%; in assay [17], 66.2%; in assay [18] it was 21.6%.

As for `COCCCNC(=O)c1nnn2c1nc(N)c1cc(Cl)ccc12`, the growth is 98.4% in assay [1]; 94.1% in [2]; 88.9% in [3]; 80.4% in [4]; 102% in assay [5]; 106% in assay [19]. Also, the growth was 96.6% in [7]; 77.7% in [8]; 105% in [9]; 34.6% in assay [10]; 65.1% in assay [11]; 100% in [12]. The growth in assay [13] is 103%; in assay [14], 94.1%; in assay [15], 91.7%; in assay [16], 94%; in assay [18], 79.3%.

For `CCC/C=C(\C)C(C)(C#N)C(=O)OCC` (centres undefined), the growth in assay [1] was 116%; in assay [2], 101%; in assay [3], 111%; in assay [4], 99.1%; in assay [5] it was 108%; in assay [19] it was 95.7%. For the same compound, the growth was 110% in [7]; 110% in [8]; 124% in [9]; 100% in assay [10]; 107% in assay [11]; 122% in assay [12]. The growth is 105% in [13]; 118% in assay [14]; 112% in assay [15]; 102% in [16]; 86.2% in [17]; 116% in assay [18].

For `COc1ccc(C(C)C=O)cc1` (centres undefined), the growth in [1] was 106%; in [2] it was 111%; in [3] it was 122%; in assay [4], 107%; in assay [5], 108%; in [19], 105%. For the same compound, the growth is 107% in [7]; 115% in assay [8]; 109% in assay [9]; 104% in [10]; 133% in [11]; 110% in assay [12]. Further, the growth in assay [13] is 139%; in assay [14] it was 114%; in assay [15] it was 115%; in assay [16] it was 99%; in [17], 117%; in [18], 109%.

`O=C(CCNNC(=O)c1ccncc1)NCc1ccccc1`: the growth was 95.8% in assay [1]; 90.7% in [2]; 110% in [3]; 98.3% in assay [4]; 102% in assay [5]; 58.2% in assay [6]. The growth in assay [19] was 104%; in assay [7] it was 107%; in [11] it was 110%; in assay [12] it was 60.9%; in [13], 93.8%; in assay [14], 95.8%. The growth was 105% in [15], 95.4% in assay [16], 110% in assay [17] and 103% in assay [18].

Turning to `S=c1nn[nH]c2ccccc12`, the growth was 99.6% in assay [1]; 93.8% in assay [2]; 95.6% in assay [3]; 98% in assay [4]; 105% in [5]; 96.4% in assay [19]. Also, the growth in assay [7] was 111%; in [8] it was 93.4%; in assay [9] it was 120%; in [10], 99%; in assay [11], 148%; in [12] it was 93.4%. The growth in assay [13] was 114%; in [14] it was 110%; in [15] it was 113%; in assay [16], 105%; in assay [17] it was 108%; in assay [18], 102%.

Regarding `S=C(Nc1ccccc1)N1CCCCC1`, the growth in assay [1] was 99.9%; in assay [2] it was 89.6%; in assay [3] it was 99%; in assay [4], 90.9%; in [5] it was 110%; in assay [6], 94.9%. Also, the growth in assay [19] was 99.2%; in assay [7] it was 102%; in [10], 110%; in assay [11] it was 107%; in assay [12], 98.5%; in [13] it was 109%. Besides, the growth in [14] is 107%; in assay [15] it was 98.2%; in [16], 96.7%; in assay [17] it was 95.9%; in assay [18] it was 97.3%.

As for `O=C(N/N=C\c1cc(Br)cc(Br)c1O)N/N=C/c1cc(Br)cc(Br)c1O`, the growth was 67.1% in [1]; 50.6% in [2]; 42.2% in assay [3]; 52.8% in [4]; 69.8% in assay [5]; 22.3% in assay [6]. Moreover, the growth is 46.5% in assay [7]; 62.1% in assay [8]; 75.2% in [9]; 22.9% in assay [10]; 70.2% in assay [11]; 72% in assay [12]. Further, the growth in [14] is 51.1%; in assay [15], 6.45% (active); in assay [16], 35.5%; in assay [18] it was 55.2%.

As to `COc1cc2c(cc1OC)[C@H](C(=O)O)[C@@H](c1ccc(OC(C)C)c(OC)c1)N(C)C2=O`, the growth is 96.8% in [1]; 89.9% in assay [2]; 83.5% in [3]; 92.4% in assay [4]; 105% in assay [5]; 106% in assay [19]. The growth in assay [7] was 100%; in [8], 118%; in assay [9], 114%; in assay [10] it was 99.6%; in [11], 94.8%; in [12], 104%. Moreover, the growth is 116% in assay [14], 94.5% in assay [15], 94.4% in assay [16] and 104% in assay [18].

Consider `c1cc[n+](C2c3ccccc3C([n+]3ccccc3)c3ccccc32)cc1` (centres undefined), for which the growth is 65.2% in assay [1]; 49.6% in assay [2]; 84.8% in assay [3]; 37.8% in assay [4]; 98.8% in assay [5]; 78.5% in assay [19]. Moreover, the growth was 50% in assay [7]; 30.8% in assay [8]; 91.7% in [9]; 72.9% in assay [10]; 53.1% in assay [11]; 70.6% in assay [12]. Further, the growth is 61.6% in [13]; 23% in assay [14]; 52% in assay [15]; 27.9% in assay [16]; 80.1% in [17]; 96% in assay [18].

As to `NC(C(=O)O)c1ccc([N+](=O)[O-])cc1` (centres undefined), the growth in [1] was 105%; in assay [2], 103%; in assay [3] it was 111%; in assay [4], 96.5%; in assay [5], 108%; in assay [19], 109%. The growth in assay [7] was 109%; in [8], 104%; in [9], 109%; in assay [10], 113%; in assay [11], 121%; in assay [12], 90.2%. Besides, the growth is 118% in assay [13]; 105% in [14]; 104% in assay [15]; 89.3% in [16]; 111% in assay [17]; 99% in [18].

With `COC(=O)Nc1nc2ccc(C(=O)c3ccc(F)cc3)cc2[nH]1`, the growth in [1] is 31.8%; in assay [2], 145%; in [3], 40.5%; in assay [4] it was 33.1%; in assay [5], 6% (active); in [6], -52.1% (active). In addition, the growth in assay [7] is 26.4%; in [8] it was -37.7% (active); in [9], -31% (active); in assay [10], -37% (active); in assay [11] it was 57.5%; in [12], 26.5%. Moreover, the growth in [13] was -41.2% (active); in [14], 22.6%; in [15], -3.22% (active); in assay [16], -21.8% (active); in assay [17], -2.09% (active); in [18] it was 15.6%.

`CC1CC(O)CC(C)(C)C1` (centres undefined): the growth was 98.4% in assay [1]; 106% in assay [2]; 98.2% in assay [3]; 97.9% in assay [4]; 106% in assay [5]; 97.3% in [19]. The growth in assay [7] is 107%; in assay [8] it was 102%; in assay [9], 101%; in [10], 110%; in [11], 97.4%; in [12], 105%. For the same compound, the growth in assay [13] was 115%; in [14], 91.9%; in [15] it was 98.7%; in assay [16] it was 95.2%; in assay [17], 97.8%; in [18], 108%.

`COc1cc(CCN=Cc2ccccc2O)c([N+](=O)[O-])cc1OC`: the growth is 100% in [1]; 104% in [2]; 101% in assay [3]; 91.9% in assay [4]; 108% in [5]; 102% in assay [19]. The growth is 92.6% in [7]; 110% in assay [8]; 113% in assay [9]; 94.9% in [10]; 89.5% in assay [11]; 112% in assay [12]. Moreover, the growth was 111% in assay [13]; 100% in assay [14]; 87.4% in assay [15]; 106% in assay [16]; 95.6% in assay [18].

Turning to `CCC(=O)Oc1ccc(OC)cc1`, the growth was 108% in assay [1]; 105% in assay [2]; 95.5% in [3]; 98% in [4]; 104% in [5]; 105% in assay [19]. The growth in [7] was 105%; in [8] it was 110%; in [9], 98.3%; in assay [10] it was 107%; in assay [11], 89.1%; in [12], 103%. Besides, the growth was 116% in assay [13]; 102% in assay [14]; 118% in [15]; 101% in assay [16]; 108% in assay [17]; 104% in [18].

As for `OCc1cccc2ccccc12`, the growth in assay [1] was 101%; in [2] it was 112%; in assay [3], 121%; in assay [4], 104%; in assay [5], 112%; in assay [19], 108%. The growth was 109% in assay [7]; 114% in assay [8]; 108% in [9]; 99.3% in assay [10]; 132% in [11]; 112% in assay [12]. For the same compound, the growth in assay [13] is 146%; in [14], 107%; in [15] it was 117%; in assay [16] it was 95.7%; in assay [17], 109%; in [18], 110%.

On to `C=CC(=O)OCCCCCCCC`, for which the growth was 105% in assay [1]; 98.9% in [2]; 117% in [3]; 98.4% in assay [4]; 102% in assay [5]; 99.8% in assay [19]. Moreover, the growth in assay [7] was 104%; in assay [9], 102%; in assay [10], 103%; in assay [11], 108%; in [12] it was 109%; in assay [13] it was 120%. Moreover, the growth in assay [14] was 102%; in assay [15], 104%; in assay [16], 99.5%; in [17], 96.7%; in assay [18] it was 104%.

Turning to `CC(C)C(C#N)(C(C)C)C(C)C`, the growth in [1] was 104%; in assay [2], 104%; in [3], 107%; in assay [4], 101%; in assay [20] it was 95.5%; in [6] it was 92%. The growth in [19] was 97.1%; in assay [7], 113%; in assay [8], 109%; in [9] it was 111%; in assay [10], 114%; in assay [11], 92.9%. Further, the growth in assay [12] was 104%; in assay [13], 115%; in [14] it was 98.1%; in assay [15], 103%; in assay [16] it was 104%; in assay [17], 96%.
